Source: PubChem BioAssay (NCI)
Values joined by “and” are separate entries in the source; they are usually repeats but may differ in a detail not shown here. Identical values can stand only once. Compounds without any hit were thinned out: in the full panel of roughly 79,000, 15% have a hit. Some compounds were tested as several samples or in several runs, with calls that do not always agree. Active and inactive are the calls of the source. No stated cut-off is given here; in the data, active means growth inhibition above about 70%; inactive means the rest.

How the values were obtained:
[1] = NCI Yeast Anticancer Drug Screen. Data for the rad50 strain (AID 155);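 further: 0% = growth of vehicle-only cultures of the same strain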; details: S. cerevisiae rad50 strain growth inhibition, stronger effect = higher value
Procedure, shortened: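 Inhibition values express reduced yeast growth in compound-treated cultures relative to vehicle-treated controls.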

[2] = NCI Yeast Anticancer Drug Screen. Data for the mec2-1 strain (AID 157); details: S. cerevisiae mec2-1 strain, stronger effect = higher value
Procedure, shortened: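 Strain: mec2-1 (DNA repair/cell cycle alteration). Compound exposure, then growth measured; inhibition expressed relative to vehicle.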

[3] = NCI Yeast Anticancer Drug Screen. Data for the sgs1 mgt1 strain (AID 161);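 further: 0% = growth of cultures given vehicle only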; details: S. cerevisiae sgs1 mgt1 strain, stronger effect = higher value
Procedure, shortened: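 Test agents were incubated with a DNA-repair-mutant yeast strain. Growth was then read and compared against vehicle-treated controls.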

[4] = NCI Yeast Anticancer Drug Screen. Data for the cln2 rad14 strain (AID 165);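 further: 0% = growth equal to vehicle treated cultures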; details: S. cerevisiae cln2 rad14 strain, stronger effect = higher value
Procedure, shortened: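 Compounds are applied to the cln2 rad14 yeast strain, and growth is then compared with that of vehicle-treated cultures to give inhibition.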

[5] = NCI Yeast Anticancer Drug Screen. Data for the bub3 strain (AID 167); details: S. cerevisiae bub3 mutant strain, stronger effect = higher value
Procedure, shortened: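 Steps: expose the mutant yeast strain to compound; grow alongside vehicle-treated cultures; measure growth; express inhibition against the vehicle cultures.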

[6] = NCI Yeast Anticancer Drug Screen. Data for the mlh1 rad18 strain (AID 175); details: S. cerevisiae mlh1 rad18 strain growth inhibition, stronger effect = higher value
Procedure, shortened: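 Read-out is yeast growth inhibition, calculated against vehicle-only controls. The compound was applied to a strain engineered with DNA damage repair alterations.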

[7] = at 5.0 µM (retest, dose inferred, filed as 0.5)
[8] = at 50.0 µM (retest, dose inferred, filed as 5.0)

Measured: growth inhibition

CCCCCCCCCCCCc1ccc(S(=O)(=O)O)cc1.[Cu+2]
active: [1]; [8] 88% | [1]; at 50.0 µM 90.3% | [2]; [8] 70% | [3]; [8] 97% | [4]; [8] 81% | [5]; [8] 82% | [6]; [8] 93%
inactive: [1]; [7] -6% | [2]; [7] 14% | [2]; at 50.0 µM 64.9% | [3]; [7] 6% | [3]; at 50.0 µM 41.2% | [4]; [7] 2% | [4]; at 50.0 µM 17.3% | [5]; [7] -9% | [5]; at 50.0 µM 43.8% | [6]; [7] 15% | [6]; at 50.0 µM 66%

c1ccc2c(c1)CC1=C(O2)c2ccccc2OC1
inactive: [1]; [7] -2% | [1]; [8] 48% | [1]; at 50.0 µM 37.5% | [2]; [7] 2% | [2]; at 50.0 µM 39.5% | [3]; [7] 5% | [3]; at 50.0 µM 42.7% | [4]; [7] -3% | [4]; [8] 22% | [4]; at 50.0 µM 46.1% | [5]; [7] 4% | [5]; at 50.0 µM 53% | [6]; [7] 6%
active: [2]; [8] 78% | [3]; [8] 76% | [5]; [8] 80% | [6]; [8] 89% | [6]; at 50.0 µM 92.1%

CCCCCCCCCCCCCC1=NCC(c2ccc3ccccc3c2)O1 (stereo not given)
inactive: [1]; [7] -4% | [1]; [8] -13% | [1]; at 50.0 µM -1.9% | [2]; [7] -4% | [2]; [8] -2% | [2]; at 50.0 µM 4.95% | [3]; [7] -4% | [3]; [8] -23% | [3]; at 50.0 µM -12.6% | [4]; [7] -6% | [4]; [8] -27% | [4]; at 50.0 µM 10.3% | [5]; [7] 1% | [5]; [8] -6% | [5]; at 50.0 µM -4.7% | [6]; [7] -2% | [6]; [8] -6% | [6]; at 50.0 µM -1.95%

O=C(CON1C(=O)c2ccccc2C1=O)c1ccccc1
active: [1]; at 50.0 µM 91.2% | [5]; at 50.0 µM 80.5% | [6]; at 50.0 µM 76.2%
inactive: [1]; [7] -3% | [1]; [8] 19% | [2]; [7] 8% | [2]; [8] 29% | [2]; at 50.0 µM 52% | [3]; [7] 6% | [3]; [8] 21% | [3]; at 50.0 µM 55.1% | [4]; [7] -5% | [4]; [8] -8% | [4]; at 50.0 µM -3.15% | [5]; [7] -7% | [5]; [8] 32% | [6]; [7] -16% | [6]; [8] 18%

Oc1ccccc1C=Nc1ccccc1O
54.4% (inactive) and 72.1% (active): [5]; at 50.0 µM
active: [5]; [7] 79%
inactive: [1]; [7] 22% | [1]; [8] 32% | [1]; at 50.0 µM 59.2% and 56.2% | [2]; [7] 8% | [2]; [8] 22% | [2]; at 50.0 µM 36.7% and 41.9% | [3]; [7] 7% | [3]; [8] 16% | [3]; at 50.0 µM 35.5% and 42.1% | [4]; [7] -5% | [4]; [8] 5% | [4]; at 50.0 µM 17.2% and 32.1% | [5]; [8] 65% | [6]; [7] 38% | [6]; [8] 47% | [6]; at 50.0 µM 49.8% and 29.6%

O/N=C(\CC(O)(C(F)(F)F)C(F)(F)F)c1cccc(Cl)c1
active: [1]; [8] 80% | [1]; at 50.0 µM 91% | [2]; [8] 98% | [2]; at 50.0 µM 93.6% | [3]; [8] 97% | [3]; at 50.0 µM 92.8% | [4]; [8] 95% | [4]; at 50.0 µM 89% | [5]; [8] 97% | [5]; at 50.0 µM 90.5% | [6]; [8] 97% | [6]; at 50.0 µM 89.3%
inactive: [1]; [7] 13% | [2]; [7] 17% | [3]; [7] 10% | [4]; [7] 8% | [5]; [7] 14% | [6]; [7] 26%

CCOC(=O)/C(=C/c1ccc(OC)c(OC)c1)C(=O)c1ccccc1
active: [1]; at 50.0 µM 74.7% | [4]; [8] 71% | [4]; at 50.0 µM 72.5% | [5]; [8] 92% | [5]; at 50.0 µM 78.4% | [6]; [8] 80%
inactive: [1]; [7] 12% | [1]; [8] 49% | [2]; [7] -19% | [2]; [8] 66% | [2]; at 50.0 µM 68% | [3]; [7] 2% | [3]; [8] 65% | [3]; at 50.0 µM 64.7% | [4]; [7] 27% | [5]; [7] 27% | [6]; [7] -7% | [6]; at 50.0 µM 56.5%

O=S(=O)(c1ccc(F)cc1)c1ccc(F)cc1
inactive: [1]; [7] -4% | [1]; [8] -4% | [1]; at 50.0 µM -4.4% and 11.7% | [2]; [7] 10% | [2]; [8] 19% | [2]; at 50.0 µM -35.6% and -12.2% | [3]; [7] -6% | [3]; [8] -1% | [3]; at 50.0 µM -3.8% and -3.55% | [4]; [7] -5% | [4]; [8] -7% | [4]; at 50.0 µM 3.2% and 47.4% | [5]; [7] -1% | [5]; [8] 0% | [5]; at 50.0 µM -4.15% and 19.1% | [6]; [7] 3% | [6]; [8] 10% | [6]; at 50.0 µM 6.7% and 35.2%

COc1c(CBr)c(CBr)c(OC)c2c1C(=O)c1ccccc1C2=O
active: [1]; [8] 99% | [1]; at 50.0 µM 87.2% | [2]; [8] 99% | [3]; [8] 99% | [3]; at 50.0 µM 86.7% | [4]; [8] 99% | [5]; [8] 99% | [6]; [8] 99% | [6]; at 50.0 µM 92.8%
inactive: [1]; [7] 33% | [2]; [7] 14% | [2]; at 50.0 µM 63.8% | [3]; [7] 23% | [4]; [7] 2% | [4]; at 50.0 µM 41% | [5]; [7] 9% | [5]; at 50.0 µM 64.2% | [6]; [7] 19%

O=[N+]([O-])c1ccc(OCCN(Cc2ccccc2)Cc2ccccc2)c([N+](=O)[O-])c1
active: [1]; [8] 70% | [1]; at 50.0 µM 71.5% | [5]; at 50.0 µM 71.5% | [6]; at 50.0 µM 74.8%
inactive: [1]; [7] 3% | [2]; [7] 3% | [2]; [8] 38% | [2]; at 50.0 µM 59.2% | [3]; [7] -11% | [3]; [8] 61% | [3]; at 50.0 µM 60.4% | [4]; [7] 4% | [4]; [8] 24% | [4]; at 50.0 µM 34.1% | [5]; [7] 3% | [5]; [8] 54% | [6]; [7] 5% | [6]; [8] 58%

CCOc1ccc(N/N=C(\CCC(=O)O)C(=O)O)cc1
active: [1]; [8] 92% | [1]; at 50.0 µM 96% | [2]; [8] 77% | [2]; at 50.0 µM 81% | [3]; [8] 84% | [4]; [8] 94% | [4]; at 50.0 µM 94.1% | [5]; at 50.0 µM 86.7% | [6]; [8] 96% | [6]; at 50.0 µM 95.2%
inactive: [1]; [7] -6% | [2]; [7] -9% | [3]; [7] -3% | [3]; at 50.0 µM 50.2% | [4]; [7] -64% | [5]; [7] -15% | [5]; [8] -45% | [6]; [7] -5%

CCCCCCCCCCCCCCCCCC(=O)OC(Cc1ccccc1)C(=O)O (stereo not given)
inactive: [1]; [7] 1% | [1]; [8] -2% | [1]; at 50.0 µM 33.9% | [2]; [7] 1% | [2]; [8] 2% | [2]; at 50.0 µM 18% | [3]; [7] 1% | [3]; [8] -15% | [3]; at 50.0 µM 15.7% | [4]; [7] 2% | [4]; [8] -9% | [4]; at 50.0 µM 26.2% | [5]; [7] 1% | [5]; [8] 2% | [5]; at 50.0 µM 35.7% | [6]; [7] 0% | [6]; [8] -1% | [6]; at 50.0 µM 32.9%

O=C(/C(=C\c1ccc(Cl)c(Cl)c1)c1ccccc1)c1ccc(O)cc1
inactive: [1]; [7] 51% | [2]; [7] 39% | [3]; [7] 48% | [4]; [7] 42% | [5]; [7] 43% | [6]; [7] 54%
active: [1]; [8] 91% | [1]; at 50.0 µM 94% | [2]; [8] 95% | [2]; at 50.0 µM 93.9% | [3]; [8] 93% | [3]; at 50.0 µM 94.1% | [4]; [8] 93% | [4]; at 50.0 µM 92.2% | [5]; [8] 94% | [5]; at 50.0 µM 91.8% | [6]; [8] 92% | [6]; at 50.0 µM 93.2%

COc1ccc(NC(=O)C(=O)NO)c(OC)c1
inactive: [1]; [7] 19% | [2]; [7] -2% | [3]; [7] 9% | [4]; [7] -10% | [5]; [7] 4% | [6]; [7] -28%
active: [1]; [8] 94% | [1]; at 50.0 µM 90.8% | [2]; [8] 96% | [2]; at 50.0 µM 91.1% | [3]; [8] 94% | [3]; at 50.0 µM 91% | [4]; [8] 94% | [4]; at 50.0 µM 87.9% | [5]; [8] 93% | [5]; at 50.0 µM 91.2% | [6]; [8] 95% | [6]; at 50.0 µM 87.9%

CCCC(O)c1ccc(C)cc1 (stereo not given)
98% (active) and -10% (inactive): [5]; [8]
inactive: [1]; [7] 11% and 1% | [1]; [8] 20% and 2% | [1]; at 50.0 µM 12.8% and -26.4% | [2]; [7] 4% and 3% | [2]; [8] 21% and -2% | [2]; at 50.0 µM 33.5% and -6.65% | [3]; [7] 5% and 0% | [3]; [8] 33% and -1% | [3]; at 50.0 µM 0.4% and 15.7% | [4]; [7] 5% and -1% | [4]; [8] 10% and 0% | [4]; at 50.0 µM -43.6% and 18.9% | [5]; [7] -2% and -3% | [5]; at 50.0 µM -6.05% and 14.9% | [6]; [7] 7% and 5% | [6]; [8] 21% and 7% | [6]; at 50.0 µM 6.2% and -10.3%
